From PubChem BioAssay

How the values were obtained:
[1] = tested on: Human papillomavirus type 1a protein E7 (residues 44-93); assay: HPV1a E7 fragment binders on microarrays, primary screen, biochemical, small-molecule microarray, residues 44-93, 635 nm fluorescence (AID 1108); settings: small-molecule microarray binding, fluorescence 635 nm; higher = more signal;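 note: E7 fragment applied at 1 µg/mL in TBST for 1 h at 4 C; score combines spot fluorescence with its signal to noise ratio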
[2] = modulators of HCV replicon luciferase signal, primary screen, HCV replication inhibitor project, Huh7 cells, luciferase reporter (AID 1109); settings: 48 h, higher = more signal;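 note: huh7 hepatoma cells harbouring a luciferase neomycin HCV replicon reporter; luciferase luminescence as measure of HCV replicon replication; test concentration not given here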
[3] = biological target: Left-right determination factor 2 (Homo sapiens) (UniProt O00292); assay: LEFTY2 binders on small-molecule microarrays, primary screen, biochemical, small-molecule microarray, 635 nm fluorescence scan (AID 1110); settings: LEFTY2 binding, higher = more signal
Chain of Left-right determination factor 2 (Homo sapiens) (O00292 whole entry, looked up): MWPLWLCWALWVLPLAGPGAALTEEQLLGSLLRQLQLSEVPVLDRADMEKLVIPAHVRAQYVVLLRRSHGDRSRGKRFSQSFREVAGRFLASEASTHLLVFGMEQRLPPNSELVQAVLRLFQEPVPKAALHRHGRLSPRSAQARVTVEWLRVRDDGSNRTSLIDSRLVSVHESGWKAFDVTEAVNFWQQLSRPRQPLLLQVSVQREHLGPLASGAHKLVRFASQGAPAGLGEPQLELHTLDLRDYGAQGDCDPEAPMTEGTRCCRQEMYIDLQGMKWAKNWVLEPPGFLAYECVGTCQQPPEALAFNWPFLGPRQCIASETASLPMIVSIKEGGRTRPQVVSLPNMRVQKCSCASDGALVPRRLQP

[4] = biological target: Calmodulin-1 (Homo sapiens) (UniProt P0DP23); assay: CALM1 binders on microarrays, EGTA buffer, profiling panel, biochemical, small-molecule microarray, Cy5-labelled CALM1 (AID 1111); settings: Cy5-CALM1 binding fluorescence, higher = more signal;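 note: labelled calmodulin applied in Tris saline Tween buffer holding calcium plus EGTA and DTT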
[5] = biological target: Calmodulin-1 (Homo sapiens) (UniProt P0DP23); assay: calcium-bound CALM1 binders on microarrays, profiling panel, artefact control for SMM control-protein annotation, biochemical, small-molecule microarray, Cy5-labelled CALM1, plus calcium (AID 1112); settings: Cy5-CALM1 binding fluorescence, higher = more signal;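 note: score merges spot fluorescence with signal to noise from triplicate slides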
[6] = small-molecule microarray binders of probe aWnt5a, primary screen, biochemical, biotinylated probe, 635/667 nm fluorescence (AID 1113); settings: higher = more signal;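 note: score merges 667 nm fluorescence intensity with signal-to-noise per printed feature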
[7] = small-molecule microarray binders of probe aShh, primary screen, biochemical, biotinylated probe, 635/667 nm fluorescence (AID 1114); settings: higher = more signal;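 note: probe is biotin-labelled aShh protein from a stem cell growth factor screen; measures binding of labelled protein to compounds printed on the slide; score merges feature fluorescence at 667 nm with signal-to-noise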
[8] = small-molecule microarray binders of probe aNog, primary screen, biochemical, biotinylated probe, 635/667 nm fluorescence (AID 1115); settings: higher = more signal;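 note: probe is biotinylated aNog protein used at 0.15 µg/mL for 1 h at 4 C; z-score combines 667 nm fluorescence of each spot with its signal to noise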
[9] = biological target: Torsin-1A-interacting protein 1 (Homo sapiens) (UniProt Q5JTV8); assay: LAP1 binders from COS7 cell lysate, primary screen, small-molecule microarray, 635/667 nm fluorescence (AID 1116); settings: COS7-hLAP1 lysate binding, 635 nm fluorescence, higher = more signal
Chain of Torsin-1A-interacting protein 1 (Homo sapiens) (Q5JTV8 whole entry, looked up): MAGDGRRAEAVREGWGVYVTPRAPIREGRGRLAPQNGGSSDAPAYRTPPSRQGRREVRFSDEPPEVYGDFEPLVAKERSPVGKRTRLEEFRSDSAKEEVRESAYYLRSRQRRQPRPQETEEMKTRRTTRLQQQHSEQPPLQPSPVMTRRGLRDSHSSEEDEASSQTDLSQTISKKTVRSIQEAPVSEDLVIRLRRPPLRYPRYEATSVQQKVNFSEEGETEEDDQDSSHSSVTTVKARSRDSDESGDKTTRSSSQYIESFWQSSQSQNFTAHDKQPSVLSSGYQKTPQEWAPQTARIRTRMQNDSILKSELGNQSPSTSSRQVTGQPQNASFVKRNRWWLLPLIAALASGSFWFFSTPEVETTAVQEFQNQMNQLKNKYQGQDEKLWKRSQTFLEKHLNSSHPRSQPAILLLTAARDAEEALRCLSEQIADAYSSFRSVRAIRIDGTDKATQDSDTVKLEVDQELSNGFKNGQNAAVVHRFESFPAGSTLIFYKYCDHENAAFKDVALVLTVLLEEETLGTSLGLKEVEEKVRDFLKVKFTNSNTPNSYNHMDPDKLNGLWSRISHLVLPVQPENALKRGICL

[10] = biological target: Alpha-bungarotoxin (Bungarus multicinctus) (UniProt P60615); assay: alpha-bungarotoxin binders on microarray, profiling panel, artefact control for SMM control protein annotation, biochemical, small-molecule microarray, Alexa647 label, 635/667 nm fluorescence (AID 1117); settings: alpha-BTX-A647 binding fluorescence, higher = more signal
Chain of Alpha-bungarotoxin (Bungarus multicinctus) (P60615 whole entry, looked up): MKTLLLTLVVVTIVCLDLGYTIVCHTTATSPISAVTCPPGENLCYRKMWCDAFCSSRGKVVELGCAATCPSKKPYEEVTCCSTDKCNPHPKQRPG

C=CCOC(=O)[C@H]1[C@@H]2C(=O)O[C@@H](c3ccccc3)[C@@H](c3ccccc3)N2[C@@H](c2ccc(OCCOC(=O)[C@@H]3C[C@@H]4C(=O)NCC(=O)N4[C@@H]3c3ccc(O)cc3)cc2)[C@]12C(=O)Nc1ccccc12
composite z-score [1]: 0.919 | z-score [2]: -1.34 | composite z-score [3]: 0.733 | composite z-score [4]: 0.325 | composite z-score [5]: 0.0637 | composite z-score [6]: -0.0573 | composite z-score [7]: -0.0192 | composite z-score [8]: -0.0216 | composite z-score [9]: 0.609 | composite z-score [10]: -0.195

CCCCCCc1nc(CCCc2cc3c(c(CCCCCC)n2)[Si](C(C)C)(C(C)C)OC3)cc2c1[Si](C(C)C)(C(C)C)OC2
composite z-score [1]: -0.893 | z-score [2]: -3.46 | composite z-score [3]: -0.116 | composite z-score [4]: -0.63 | composite z-score [5]: -0.0511 | composite z-score [6]: -0.1 | composite z-score [7]: 0.214 | composite z-score [8]: -0.303 | composite z-score [9]: -0.386 | composite z-score [10]: -0.325

C=C[C@@H](COC(C)=O)N(Cc1ccc([N+](=O)[O-])cc1)S(=O)(=O)c1ccc(Br)cc1
composite z-score [1]: -0.541 | z-score [2]: -0.365 | composite z-score [3]: 0.59 | composite z-score [4]: 0.989 | composite z-score [5]: 0.729 | composite z-score [6]: -0.0597 | composite z-score [7]: -0.0709 | composite z-score [8]: 0.392 | composite z-score [9]: 0.546 | composite z-score [10]: 1.78

COC(=O)[C@@]1(Cc2ccc(F)cc2)[C@H]2c3cc(C(=O)N4CCCC4)n(Cc4cccc5ccccc45)c3C[C@H]2CN1C(=O)c1ccccc1
composite z-score [1]: 1.37 | z-score [2]: -1.37 | composite z-score [3]: -0.201 | composite z-score [4]: 1.23 | composite z-score [5]: 0.0721 | composite z-score [6]: 0.0859 | composite z-score [7]: 0.111 | composite z-score [8]: 1.36 | composite z-score [9]: 1.84 | composite z-score [10]: 1.07

COCCOC(=O)N1C(=O)[C@@]2(c3cc(C#CCC(C(=O)OC)C(=O)OC)ccc31)[C@H](c1ccccc1OCCO)N1[C@H](c3ccccc3)[C@H](c3ccccc3)OC(=O)[C@H]1[C@@H]2C(N)=O
composite z-score [1]: 0.22 | z-score [2]: -2.2 | composite z-score [3]: 0.32 | composite z-score [4]: 1.25 | composite z-score [5]: 0.648 | composite z-score [6]: 0.027 | composite z-score [7]: -0.0055 | composite z-score [8]: 0.141 | composite z-score [9]: 1.21 | composite z-score [10]: 2.37

COCCOC(=O)N1C(=O)[C@@]2(c3cc(C#CCCO)ccc31)[C@H](c1ccc(O)cc1)N1[C@H](c3ccccc3)[C@H](c3ccccc3)OC(=O)[C@H]1[C@@H]2C(N)=O
composite z-score [1]: -0.0809 | z-score [2]: -0.016 | composite z-score [3]: -0.597 | composite z-score [4]: -0.523 | composite z-score [5]: 0.456 | composite z-score [6]: -0.0118 | composite z-score [7]: 0.0611 | composite z-score [8]: 0.0157 | composite z-score [9]: 0.393 | composite z-score [10]: 0.755

COc1ccccc1CN1C(=O)c2ccccc2[C@@H](C(=O)NCCN2CCOCC2)[C@@H]1c1ccc(CO)cc1
composite z-score [1]: 0.623 | z-score [2]: -1.64 | composite z-score [3]: -0.725 | composite z-score [4]: -0.652 | composite z-score [5]: 0.0041 | composite z-score [6]: -0.185 | composite z-score [7]: 0.123 | composite z-score [8]: -0.232 | composite z-score [9]: 1.01 | composite z-score [10]: -0.737

COC(=O)c1ccc(C23CC2(C(NP(=O)(c2ccccc2)c2ccccc2)c2ccccc2)C3)cc1 (stereo not given)
composite z-score [1]: 1.31 | z-score [2]: -1.17 | composite z-score [3]: -0.0656 | composite z-score [4]: 2.35 | composite z-score [5]: 0.696 | composite z-score [6]: 0.195 | composite z-score [7]: 0.484 | composite z-score [8]: -0.708 | composite z-score [9]: 2.58 | composite z-score [10]: 1.38

COc1ccc(NN2C(C(O)c3ccc(OC)c(OCc4ccccc4)c3)C=CC3C(=O)N(C4CCCCC4)C(=O)C32)cc1 (stereo not given)
composite z-score [1]: 1.4 | z-score [2]: -1.21 | composite z-score [3]: -0.167 | composite z-score [4]: 1.15 | composite z-score [5]: 0.63 | composite z-score [6]: 0.135 | composite z-score [7]: 0.213 | composite z-score [8]: 0.751 | composite z-score [9]: 0.637 | composite z-score [10]: 1.82

C=CC[C@@]1(C(=O)N2CCOCC2)N=C(c2ccc(OCCCO)cc2)O[C@@H]1c1ccccc1N=[N+]=[N-]
composite z-score [1]: 1.45 | z-score [2]: -1.82 | composite z-score [3]: 0.37 | composite z-score [4]: 1.83 | composite z-score [5]: 0.904 | composite z-score [6]: 0.171 | composite z-score [7]: -0.043 | composite z-score [8]: 1.82 | composite z-score [9]: 1.47 | composite z-score [10]: 1.8

CO[C@H]1O[C@H](CO)[C@@H](OC(=O)Nc2ccc(Oc3ccccc3)cc2)[C@H](OC(=O)Nc2ccccc2)[C@H]1OC(=O)Nc1ccccc1
composite z-score [1]: 0.838 | z-score [2]: -2.88 | composite z-score [3]: 0.62 | composite z-score [4]: 1.26 | composite z-score [5]: -0.278 | composite z-score [6]: 0.143 | composite z-score [7]: -0.0789 | composite z-score [8]: 0.149 | composite z-score [9]: 1.2 | composite z-score [10]: 1.8

COc1ccc(C#Cc2ccc3c(c2)[C@]2(C(=O)N3)[C@H](c3ccc(O)cc3)N3[C@H](c4ccccc4)[C@H](c4ccccc4)OC(=O)[C@H]3[C@@H]2C(=O)NC[C@H](O)c2ccccc2)cc1
composite z-score [1]: 1.33 | z-score [2]: -1.63 | composite z-score [3]: 0.0197 | composite z-score [4]: 0.199 | composite z-score [5]: 0.689 | composite z-score [6]: 0.164 | composite z-score [7]: -0.138 | composite z-score [8]: 0.305 | composite z-score [9]: 0.818 | composite z-score [10]: 1.26

CCCNC(=O)[C@@]1(c2ccc([N+](=O)[O-])cc2)CC(=O)N(CC23CC4CC(CC(C4)C2)C3)[C@@H]1c1ccc(CO)cc1
composite z-score [1]: 0.914 | z-score [2]: -2.86 | composite z-score [3]: 0.421 | composite z-score [4]: -0.865 | composite z-score [5]: -0.827 | composite z-score [6]: 0.0004 | composite z-score [7]: -0.569 | composite z-score [8]: 0.0278 | composite z-score [9]: -0.303 | composite z-score [10]: 1.01
